In PubChem BioAssay AID1159580 (chemical genetic matrix, 2015):
Out of some 5,500 compounds screened, about 2,000 (36%) were called active. Inconclusive results (about 18%) are left out. Cut-off read from the data, not from the text of the source: active = normalized growth mostly below about 0.91 (no sharp cut-off); inconclusive = no clear call, values can overlap the other calls; inactive = mostly above about 0.92. This is one part of the list.

Assay: chemical genetic growth profiling, strain panel (AID 1159580);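 note: tested at 20 µM; growth read once vehicle control cultures reached saturation at 30 °C; 1 = growth at the plate median or of vehicle wells; lower values mean less growth of the strain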
Conditions: growth OD

Measured: normalized growth

Nc1ccc(C(=O)NCC(=O)O)cc1
inactive: S. cerevisiae deletion strains, locus YKL009W, strain mrt4, hits give low values 1.02 | S. cerevisiae deletion strains, locus YKL068W, hits give low values 1 | S. cerevisiae deletion strains, locus YKL085W, strain MDH1 (second series), hits give low values 1.01 | S. cerevisiae deletion strains, locus YKL085W, strain MDH1, hits give low values 1.01 | S. cerevisiae deletion strains, locus YKL160W, strain elf1, hits give low values 1.04 | S. cerevisiae deletion strains, locus YKL190W, strain CNB1, hits give low values 1 | S. cerevisiae deletion strains, locus YKR001C, strain vps1, hits give low values 1.02 | S. cerevisiae deletion strains, locus YKR026C, strain gcn3, hits give low values 1.01 | S. cerevisiae deletion strains, locus YKR091W, strain srl3, hits give low values 0.999 | S. cerevisiae deletion strains, locus YLL001W, strain dnm1, hits give low values 1 | S. cerevisiae deletion strains, locus YLL026W, hits give low values 0.997 | S. cerevisiae deletion strains, locus YLL041C, strain sdh2, hits give low values 1.01 | S. cerevisiae deletion strains, locus YLR027C, strain aat2, hits give low values 1.03 | S. cerevisiae deletion strains, locus YLR039C, strain RIC1, hits give low values 1.01 | S. cerevisiae deletion strains, locus YLR058C, strain SHM2, hits give low values 0.998 | S. cerevisiae deletion strains, locus YLR102C, strain apc9, hits give low values 1.02 | S. cerevisiae deletion strains, locus YLR113W, strain HOG1, hits give low values 0.937 | S. cerevisiae deletion strains, locus YLR221C, strain rsa3, hits give low values 1 | S. cerevisiae deletion strains, locus YLR258W, strain gsy2, hits give low values 1.03 | S. cerevisiae deletion strains, locus YLR262C, strain YPT6 (second series), hits give low values 1.02 | S. cerevisiae deletion strains, locus YLR262C, strain YPT6, hits give low values 1.04 | S. cerevisiae deletion strains, locus YLR268W, strain sec22, hits give low values 1.02 | S. cerevisiae deletion strains, locus YLR320W, strain mms22, hits give low values 1.01 | S. cerevisiae deletion strains, locus YLR330W, strain CHS5, hits give low values 1.01 | S. cerevisiae deletion strains, locus YLR342W, strain FKS1 (second series), hits give low values 0.987 | S. cerevisiae deletion strains, locus YLR342W, strain FKS1, hits give low values 1.02 | S. cerevisiae deletion strains, locus YLR357W, strain rsc2, hits give low values 1.07 | S. cerevisiae deletion strains, locus YLR370C, strain arc18, hits give low values 1.01 | S. cerevisiae deletion strains, locus YLR371W, strain rom2, hits give low values 1 | S. cerevisiae deletion strains, locus YLR384C, strain iki3, hits give low values 1.02 | S. cerevisiae deletion strains, locus YLR418C, strain cdc73, hits give low values 1.04 | S. cerevisiae deletion strains, locus YML016C, strain PPZ1, hits give low values 1 | S. cerevisiae deletion strains, locus YML032C, strain rad52, hits give low values 1.01 | S. cerevisiae deletion strains, locus YML120C, strain ndi1, hits give low values 1 | S. cerevisiae deletion strains, locus YML124C, strain tub3, hits give low values 1.01 | S. cerevisiae deletion strains, locus YMR058W, strain fet3, hits give low values 1.01 | S. cerevisiae deletion strains, locus YMR078C, strain ctf18, hits give low values 1.02 | S. cerevisiae deletion strains, locus YMR125W, strain sto1, hits give low values 1.02 | S. cerevisiae deletion strains, locus YMR129W, hits give low values 1.02 | S. cerevisiae deletion strains, locus YMR205C, strain PFK2, hits give low values 1.03 | S. cerevisiae deletion strains, locus YMR223W, strain ubp8, hits give low values 1.01 | S. cerevisiae deletion strains, locus YMR231W, strain pep5, hits give low values 1.02 | S. cerevisiae deletion strains, locus YMR263W, strain SAP30, hits give low values 1 | S. cerevisiae deletion strains, locus YMR307W, strain GAS1, hits give low values 1.03 | S. cerevisiae deletion strains, locus YNL067W, strain RPL9B, hits give low values 0.99 | S. cerevisiae deletion strains, locus YNL071W, strain lat1, hits give low values 1.03 | S. cerevisiae deletion strains, locus YNL153C, strain GIM3, hits give low values 0.973 | S. cerevisiae deletion strains, locus YNL183C, strain NPR1, hits give low values 0.908 | S. cerevisiae deletion strains, locus YNL209W, strain ssb2, hits give low values 1.01 | S. cerevisiae deletion strains, locus YNL233W, strain BNI4, hits give low values 0.986 | S. cerevisiae deletion strains, locus YNL248C, strain rpa49, hits give low values 1.02 | S. cerevisiae deletion strains, locus YNL250W, strain rad50, hits give low values 1.01 | S. cerevisiae deletion strains, locus YNL271C, strain bni1, hits give low values 1.02 | S. cerevisiae deletion strains, locus YNL298W, strain CLA4, hits give low values 1.03 | S. cerevisiae deletion strains, locus YNL307C, strain MCK1, hits give low values 1.02 | S. cerevisiae deletion strains, locus YNL322C, strain KRE1 (second series), hits give low values 1.01 | S. cerevisiae deletion strains, locus YNL322C, strain KRE1, hits give low values 0.997 | S. cerevisiae deletion strains, locus YNR049C, strain mso1, hits give low values 1.01 | S. cerevisiae deletion strains, locus YNR052C, strain pop2, hits give low values 1.02 | S. cerevisiae deletion strains, locus YOL006C, strain TOP1, hits give low values 0.96 | S. cerevisiae deletion strains, locus YOL012C, strain htz1 1.06 | S. cerevisiae deletion strains, locus YOL147C, strain pex11, hits give low values 1.01 | S. cerevisiae deletion strains, locus YOR001W, strain rrp6, hits give low values 0.986 | S. cerevisiae deletion strains, locus YOR061W, strain CKA2, hits give low values 1.01 | S. cerevisiae deletion strains, locus YOR069W, strain VPS5, hits give low values 1 | S. cerevisiae deletion strains, locus YOR070C, strain gyp1, hits give low values 1.01 | S. cerevisiae deletion strains, locus YOR080W, strain dia2, hits give low values 1.01 | S. cerevisiae deletion strains, locus YOR083W, strain WHI5, hits give low values 0.99 | S. cerevisiae deletion strains, locus YOR106W, strain vam3, hits give low values 1.04 | S. cerevisiae deletion strains, locus YOR136W, strain idh2, hits give low values 1.02 | S. cerevisiae deletion strains, locus YOR144C, strain elg1, hits give low values 1.01 | S. cerevisiae deletion strains, locus YOR184W, strain ser1, hits give low values 1.02 | S. cerevisiae deletion strains, locus YOR231W, strain MKK1, hits give low values 0.97 | S. cerevisiae deletion strains, locus YOR265W, strain rbl2, hits give low values 1 | S. cerevisiae deletion strains, locus YOR270C, strain vph1, hits give low values 1.02 | S. cerevisiae deletion strains, locus YOR290C, strain snf2, hits give low values 1.04 | S. cerevisiae deletion strains, locus YOR316C, strain cot1, hits give low values 1.02 | S. cerevisiae deletion strains, locus YPL051W, strain arl3, hits give low values 1.02 | S. cerevisiae deletion strains, locus YPL078C, strain atp4, hits give low values 1.02 | S. cerevisiae deletion strains, locus YPL106C, strain sse1, hits give low values 1.04 | S. cerevisiae deletion strains, locus YPL240C, strain hsp82, hits give low values 1.01 | S. cerevisiae deletion strains, locus YPL241C, strain CIN2, hits give low values 1 | S. cerevisiae deletion strains, locus YPL256C, strain CLN2, hits give low values 0.936 | S. cerevisiae deletion strains, locus YPR119W, strain clb2, hits give low values 1.01 | S. cerevisiae deletion strains, locus YPR141C, strain kar3, hits give low values 1.01 | S. cerevisiae deletion strains, locus YPR163C, strain tif3, hits give low values 1.01 | S. cerevisiae deletion strains, locus YPR167C, strain met16, hits give low values 1.02 | S. cerevisiae deletion strains, strain wtn01, hits give low values 1.03 | S. cerevisiae strains, strain wild type, hits give low values 0.995
